GC-A act: GC-A (human) enzyme activation | P16066 | HEK293 GC-A cells, cGMP TR-FRET, EC30 ANP; 0% at EC30 ANP, 100% saturating ANP | activation, % at 10 µM | 370,000 compounds, 0.14% hits | AID 1671463; in the data active = activation above about 40%
V-ATPase pH: alters yeast V-ATPase proton transport; response, % at 10 µM; S. cerevisiae, pHLuorin cytosolic pH fluorescence; 350,000 compounds, 0.37% hits; AID 504577; in the data active = response mostly above about 7.3%, no sharp cut-off; inactive = mostly below about 5.4%; also: actives read high
Efflux pump inh: inhibitors of Candida antifungal efflux pumps expressed in yeast | S. cerevisiae Candida pump triplex, Nile Red efflux | inhibition, % at 10 µM | 330,000 compounds, 0.44% hits;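 active = plate passing quality check with inhibition over a set limit, or well fluorescence over plate mean plus 4 SD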;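 also: Nile Red retained in pooled yeast measured as flow cytometry median fluorescence; 0% = buffer negative control and 100% = Enniatin B positive control; higher means more Nile Red kept so more efflux inhibition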
NSD2 inh: blocks human histone methyltransferase NSD2 | O96028 | NSD2 peptide methylation, AlphaScreen, 120 min | inhibition, % at 12.5 µM | 310,000 compounds, 0.54% hits | AID 743445; in the data active = inhibition above about 50%
Rce1 inh: yeast Ras-converting enzyme inhibition. 290,000 compounds, 0.27% hits. calls only. yeast membranes, quenched prenylated peptide cleavage fluorescence. Q03530;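 active = fall in fluorescence gain of 50% or more versus controls, with final raw signal at or below 3038400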;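 also: plate controls were neutral control wells for no effect and wells lacking membranes for full effect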
Target sequence (Q03530 whole entry, looked up): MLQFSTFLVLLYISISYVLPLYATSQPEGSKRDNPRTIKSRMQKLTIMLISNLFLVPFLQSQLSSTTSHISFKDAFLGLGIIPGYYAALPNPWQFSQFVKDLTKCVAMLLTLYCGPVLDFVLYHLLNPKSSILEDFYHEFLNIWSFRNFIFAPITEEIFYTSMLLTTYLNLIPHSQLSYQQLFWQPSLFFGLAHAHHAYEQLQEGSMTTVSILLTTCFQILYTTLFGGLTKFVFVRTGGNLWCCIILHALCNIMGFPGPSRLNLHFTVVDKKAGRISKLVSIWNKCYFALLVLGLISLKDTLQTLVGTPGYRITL
NPR2 activator: GC-B (human) receptor activation; HEK293-GC-B cells, CNP EC30, cGMP TR-FRET; 0% at EC30 CNP, 100% saturating CNP; P20594; 370,000 compounds, 0.11% hits; activation, % at 10 µM; AID 1920062;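 active = activation at 10 µM reaching about 35% in either raw or pattern-adjusted values, limit read from the data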
The depositor's hits bear a star; i = inactive; . = no result given; + = active, no number. In the library only some 1.6% were active in any assay of this set; here they are far more common.

SMILES	GC-A act	V-ATPase pH	Efflux pump inh	NSD2 inh	Rce1 inh	NPR2 activator
O=C(O)c1ccc2cccc(Cl)c2c1O	3	1	0	1	+	3
CCN1CCN(C(=O)CN(CCc2ccccc2)S(C)(=O)=O)CC1	4	-2	0	-4	i	0
Cc1ccc(-n2c(SCC(=O)Nc3cccc4ccccc34)nnc2-c2cnccn2)cc1	-13	.	.	-1	.	-19
O=C(Cc1ccc(Cl)cc1)NCc1ccccc1Cl	-4	-2	0	-4	i	-3
COc1cc2ccccc2cc1C(=O)N(CCN(C)C)c1nc2c(OC)ccc(OC)c2s1	-11	2	0	28	i	-8
Cc1ccc(NC(=O)c2ccc(CS(=O)(=O)Cc3ccccc3C)o2)c(C)c1	-1	.	.	11	.	10
COc1cc(C(=O)NC2CCCCN(Cc3ccc(Cl)cc3)C2=O)cc(OC)c1OC (stereo not given)	2	.	.	.	.	8
COCCNC(=O)C1CCN(Cc2cccc(OCc3ccccc3)c2)CC1	4	13*	0	-1	i	0
Cc1ccc2c(c1)C(=O)C(=O)N2CCCOc1ccccc1	-17	-3	0	.	+	-11
CCCCCCCCN1C(=O)[C@@H](CC(=O)N2CCCC2)C[C@@]2(C(=O)OC)C1=C[C@H](COCc1ccccc1)O[C@@H]2C	-2	.	.	.	.	-1
N#Cc1c(C#N)c(SSc2c(C#N)c(C#N)c(N)n2-c2ccccc2)n(-c2ccccc2)c1N	-8	-5	.	7	.	55*
Cc1ccc(NC(=O)NC2CCCc3ccccc32)cc1 (stereo not given)	0	1	0	-1	i	-1
CC1Oc2ccccc2N(CC(=O)N2CCCC2)C1=O (stereo not given)	-4	14*	0	0	i	3
CCCC/C=C1/[C@H](c2ccc(Cl)cc2)N(Cc2ccc3c(c2)OCO3)C2=N[C@H](c3ccccc3)CC(=O)N21	-1	.	.	.	.	3
CCN(CC)S(=O)(=O)c1cccc(-c2n[nH]c(=S)n2Cc2ccccc2)c1	0	3	0	-8	+	0
O=C(/C=C/c1ccc([N+](=O)[O-])cc1)N1CCN(Cc2ccccc2)CC1	2	1	0	-2	i	1
COc1cccc(C2C(C(=O)c3ccco3)=C(O)C(=O)N2CCN(C)C)c1OC (stereo not given)	2	1	0	2	i	2
CC1=C2NC(N)=[N+](Cc3ccccc3)CC2n2c(=O)n(-c3ccccc3)c(=O)n2C1 (stereo not given)	-8	.	.	.	.	-1
CCOC(=O)c1cn(-c2nc(-c3ccc(Cl)c(Cl)c3)cs2)c2c(F)c(N3CCOCC3)c(F)cc2c1=O	-2	2	1.6*	.	i	7
CCOc1ccc(C(=O)NC2CCCCCCC2)cc1	8	3	0	-3	i	6
COC(=O)[C@]12C[C@H](CC(=O)NCC3CCCCC3)C(=O)N(Cc3ccco3)C1=C[C@H](COCc1ccccc1)O[C@@H]2C	1	.	.	.	.	-4
Cc1ccc(Nc2nc(-c3ccc(S(=O)(=O)N4CCOCC4)cc3)cs2)cc1Cl	-3	6	0	0	+	-1
CCCCNC(=O)C1(C(=O)c2ccc(OC)cc2)CC(c2ccccn2)=NO1 (stereo not given)	2	.	.	.	.	1
CCCc1cc(=O)n2[nH]c(-c3ccco3)nc2n1	3	16*	0	1	i	3
C#CCCN([C@@H](CC(C)C)C(=O)OC)S(=O)(=O)c1ccccc1Br	-6	.	.	.	.	3
SMILES	GC-A act	V-ATPase pH	Efflux pump inh	NSD2 inh	Rce1 inh	NPR2 activator
CCn1cc(/C=C(\NC(=O)c2ccccc2Cl)C(=O)N2CCOCC2)c2ccccc21	-3	1	0	5	+	-2
CC#CC(=O)N[C@H]1CC[C@@]23CCCN2C(=O)CCC[C@H]3[C@H]1C	0	.	.	.	.	-2
OCCCNc1ncnc2sc(-c3ccccc3)cc12	-3	-1	0	5	+	-1
COC(=O)[C@]12C[C@H](CC(=O)NCCCCc3ccccc3)C(=O)N(CCc3ccc(OC)c(OC)c3)C1=C[C@H](C(C)C)O[C@@H]2C1CC1	-6	.	.	.	.	-2
COc1ccc(CSc2ccc(-c3nc4ccccn4c3NCc3ccccc3)cc2OC)cc1	13	2	0	.	+	0
O=[N+]([O-])c1ccc(N2CCN(c3ccccc3)CC2)nc1	-5	-1	0	1	i	7
CCC(CNc1cc(OC)cc2cccnc12)NC1CCCCC1 (stereo not given)	-7	-1	0	80*	i	-7
O=C(NCc1ccccc1)NC1(C(=O)N2CCN(c3ncccn3)CC2)CCCCC1	-2	-2	0	0	i	3
CCOC(=O)C1CCN(C(=S)Nc2cc(C)ccc2C)CC1	4	22*	0	-2	i	4
c1cc2ccn(CC3CC3)c2cc1-c1ccc2ccn(CC3CC3)c2c1	0	.	.	.	.	38*
Cc1ccc(S(=O)(=O)/N=C2\C=C(Nc3cccc(C(=O)O)c3)C(=O)c3ccccc32)c(C)c1	-6	1	0	117*	i	3
COc1cccc(-c2csc(N3CCN(C(=O)NC45CC6CC(CC(C6)C4)C5)CC3)n2)c1	1	-65	0	.	+	12
O=C(Nc1ccccc1)NC1(C(=O)N2CCN(c3ncccn3)CC2)CCCCC1	2	16*	0	-1	i	3
CN1C(=O)c2cc(NC(=O)Nc3ccccc3)ccc2OC[C@H]2O[C@@H](CC(=O)NC3Cc4ccccc4C3)CC[C@@H]21	0	.	.	.	.	-12
CC(C)c1ccc(NC(=O)C2CCCCC2C(=O)O)cc1 (stereo not given)	5	14*	0	-2	i	-4
CC(C)(C)OC(=O)N1CCC2(CC1)Oc1ccc(F)cc1C(=O)C21CC(c2ccc(Cl)cc2)=NO1 (stereo not given)	.	.	0	.	i	.
O=C(NC1CCCCN(Cc2cccc(Cl)c2)C1=O)c1ccccn1 (stereo not given)	-5	.	.	.	.	5
COC(=O)C(NNc1ccccc1C)(NC(=O)c1ccc(F)cc1)C(F)(F)F (stereo not given)	0	8.7*	0	5	i	2
O=C1NC(=S)SC1=Cc1cccs1	0	-2	.	34	.	6
O=C(NCCc1c[nH]c2ccccc12)OCc1cn(Cc2cccc(F)c2)nn1	2	.	.	.	.	1
CCN(CC)C(=O)CSc1nc2ccccc2c(=O)[nH]1	2	0	0	.	i	10
Oc1ccc(/C=N/n2cc(-c3ccccc3)[nH]c2=S)cc1	0	6	0	11	+	-5
CCN(CC)CCCNC(=O)c1cc2c(-c3cccc(OC)c3)nn(C)c2s1	-48	-2	0	40	+	-15

Source: PubChem BioAssay
